Screening data (PubChem)
Compounds with a hit are over-represented: about 4.1% of the library has one in this group of screens.
KLF5 inh: suppresses KLF5 promoter-driven expression. DLD-1 KLF5 promoter-luciferase reporter, luminescence. inhibition, % at 5 µM. actives 0.23% (n = 290,000). AID 1700;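 active means inhibition above a per-plate limit of that plate's mean compound inhibition plus 3 SD, cut at about 60% in these data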;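 further: 0% = DMSO wells and 100% = LY294002 at 200 µM; higher means less KLF5 promoter-driven luciferase light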
Mdm2-MdmX inh: human Mdm2/MdmX binding inhibition | O15151+Q00987 | SaOS-2 split-luciferase Mdm2/MdmX complementation, luminescence | inhibition, % at 8 µM | actives 3% (n = 330,000) | AID 485346;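 active means inhibition of at least 50% at 8 µM in the primary screen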
Target sequence (O15151 whole entry, looked up): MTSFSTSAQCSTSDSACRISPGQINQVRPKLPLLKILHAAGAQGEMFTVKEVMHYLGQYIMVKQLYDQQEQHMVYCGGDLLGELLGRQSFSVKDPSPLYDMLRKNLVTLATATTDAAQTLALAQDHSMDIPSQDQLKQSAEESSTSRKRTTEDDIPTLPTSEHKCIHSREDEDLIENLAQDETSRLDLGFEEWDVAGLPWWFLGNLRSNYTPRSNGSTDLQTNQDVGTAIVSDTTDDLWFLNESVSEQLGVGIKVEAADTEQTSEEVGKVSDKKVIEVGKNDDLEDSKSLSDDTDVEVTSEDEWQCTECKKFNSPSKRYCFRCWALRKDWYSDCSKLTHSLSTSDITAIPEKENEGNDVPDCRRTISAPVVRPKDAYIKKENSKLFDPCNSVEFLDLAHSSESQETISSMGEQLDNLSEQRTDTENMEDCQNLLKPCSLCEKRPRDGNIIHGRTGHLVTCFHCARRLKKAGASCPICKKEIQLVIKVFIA
Target sequence (Q00987 whole entry, looked up): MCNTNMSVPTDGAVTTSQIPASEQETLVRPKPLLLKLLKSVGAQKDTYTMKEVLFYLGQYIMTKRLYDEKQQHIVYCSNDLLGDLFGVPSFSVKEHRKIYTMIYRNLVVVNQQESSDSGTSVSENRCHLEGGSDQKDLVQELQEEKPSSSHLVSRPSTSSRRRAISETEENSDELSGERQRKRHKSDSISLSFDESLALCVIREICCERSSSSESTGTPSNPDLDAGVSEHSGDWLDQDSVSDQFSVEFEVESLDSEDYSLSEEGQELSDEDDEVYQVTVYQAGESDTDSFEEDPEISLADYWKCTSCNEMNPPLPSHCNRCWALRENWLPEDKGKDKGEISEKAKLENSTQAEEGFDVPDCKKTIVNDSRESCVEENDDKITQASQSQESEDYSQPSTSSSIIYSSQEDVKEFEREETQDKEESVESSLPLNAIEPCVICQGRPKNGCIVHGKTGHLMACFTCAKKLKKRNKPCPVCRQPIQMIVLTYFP
697 NFkB inh: lowers PMA/ionomycin-induced NF-kB signal in 697 B cells; actives 0.33% (n = 330,000); 697 B-cell NF-kB luciferase reporter, 16 h; inhibition, % at 4 µM; in the data active means inhibition above about 35%
Gli-Sufu antag: antagonists of Gli-Sufu signaling. Sufu-KO-LIGHT fibroblasts, Gli luciferase reporter luminescence. inhibition, % at 5 µM. actives 0.74% (n = 340,000);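 active means inhibition above about 55%, limit read from the data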;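 further: 0% = DMSO-treated cells and 100% = wells with medium but no cells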
Jurkat NFkB inh: inhibitors of the PMA/ionomycin-induced NF-kB reporter in Jurkat cells; PMA/ionomycin-induced NF-kB luciferase reporter, luminescence; AID 435003; actives 0.53% (n = 330,000); inhibition, % at 4 µM; in the data active means inhibition above about 50%
aSyn UTR inh: 5' untranslated region of α-synuclein, MLPCN primary screen. alpha-synuclein 5'UTR reporter, inhibitor activity. AID 1813. inhibition, % (tested at 7.5 µM). actives 0.82% (n = 300,000); in the data active means inhibition above about 60%;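 further: H4 neuroglioblastoma cells stably carrying SNCA 5'UTR luciferase fusion; 0% = DMSO wells and 100% = positive control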
Mdm2 MdmX conf: human Mdm2/MdmX binding inhibition, confirmed | shares compounds with Mdm2-MdmX inh | luminescent assay | inhibition, % at 8 µM | actives 55% (n = 10,000); in the data active means inhibition above about 40%
Full FLuc ctr: inhibits full-length luciferase, flagging false Mdm2/MdmX hits; shares compounds with Mdm2-MdmX inh; actives 77% (n = 6,200); AID 504607; SaOS-2 full-length luciferase counterscreen, luminescence; inhibition, % at 8 µM;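 active means mean inhibition at 8 µM reaching about 37%, which flags the compound as non-specific, limit read from the data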;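 further: p53-null SaOS-2 cells with luciferase driven by a doxycycline-inducible promoter; compound on cells about two nights before reading with doxycycline added after day one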
The depositor's hits bear a star.

Results for COc1ccc(C2=Nn3c(nnc3-c3ccccc3F)SC2)cc1OC1CCOC1 (stereo not given) ?
Mdm2-MdmX inh: 70.1*; 697 NFkB inh: -14.2; Gli-Sufu antag: 13.2; Jurkat NFkB inh: -19.4; Mdm2 MdmX conf: 63.5*; Full FLuc ctr: 33.4

What do the screens show for `COc1ccc(CNCc2cc(Cl)ccc2O)cc1`?
Mdm2-MdmX inh: -17.3; 697 NFkB inh: 9.5; Gli-Sufu antag: -1.4; Jurkat NFkB inh: -1.7

How did COc1ccccc1C1CC(=O)Oc2cc(C)c(Cl)c(C)c21 (stereo not given) do in these assays?
Mdm2-MdmX inh: 34.3; 697 NFkB inh: -6.2; Gli-Sufu antag: -2.5

Results for Cc1nn(-c2ccccc2Cl)c(Cl)c1/C=N/Nc1cccc(C(=O)O)c1 ?
KLF5 inh: -140.3; Mdm2-MdmX inh: 73.1*; 697 NFkB inh: -165.2; Gli-Sufu antag: -267.2; Jurkat NFkB inh: -28.9; aSyn UTR inh: 103.3*; Mdm2 MdmX conf: 82.8*; Full FLuc ctr: 124.2*

What do the screens show for `COc1ccccc1CN1CCNC(=O)C1CC(=O)NCc1cn(C)nc1C` (stereo not given)?
KLF5 inh: -22.6; Mdm2-MdmX inh: 15.6; 697 NFkB inh: 16.3; Gli-Sufu antag: -6.2; Jurkat NFkB inh: 6.0; aSyn UTR inh: 5.2

What do the screens show for `Cc1ccc(NC(=O)COC(=O)/C=C/c2c(C)nn(-c3ccc(F)cc3)c2Cl)cc1F`?
KLF5 inh: -5.8; Mdm2-MdmX inh: 52.0*; 697 NFkB inh: -2.2; Gli-Sufu antag: -4.9; Jurkat NFkB inh: 4.6; aSyn UTR inh: -4.7; Mdm2 MdmX conf: 3.5

How did CCn1c(/C=C/N(C(C)=O)c2ccccc2)[n+](CCCS(=O)(=O)[O-])c2cc(Cl)c(Cl)cc21 do in these assays?
KLF5 inh: -4.2; Mdm2-MdmX inh: -17.3; 697 NFkB inh: 8.7; Gli-Sufu antag: -9.8; Jurkat NFkB inh: -0.3; aSyn UTR inh: -8.8

What do the screens show for `COc1ccc(Cl)cc1C(=O)NC(=S)Nc1cc(-c2nc3ccccc3[nH]2)ccc1C`?
KLF5 inh: -15.8; Mdm2-MdmX inh: 75.6*; 697 NFkB inh: -51.5; Gli-Sufu antag: 9.2; Jurkat NFkB inh: -50.0; aSyn UTR inh: -22.2; Mdm2 MdmX conf: 1.2

What do the screens show for `O=C(NCc1ccccc1)c1ccc(C(=O)NCc2ccccc2)cc1`?
Gli-Sufu antag: 0.0

How did CCC(C)C(NS(=O)(=O)c1ccc(C)cc1)C(=O)N1CCOCCOCCOCC1 (stereo not given) do in these assays?
KLF5 inh: -10.6; Mdm2-MdmX inh: 12.1; 697 NFkB inh: 19.2; Gli-Sufu antag: 19.1; Jurkat NFkB inh: -0.3; aSyn UTR inh: 6.4

What do the screens show for `CCN(CC)CCCNC(=O)c1cc2c(-c3ccc(Cl)cc3)nn(C)c2s1`?
KLF5 inh: -13.7; Mdm2-MdmX inh: 64.3*; 697 NFkB inh: -18.4; Gli-Sufu antag: 1.5; Jurkat NFkB inh: -27.2; aSyn UTR inh: -39.5; Mdm2 MdmX conf: 21.2

How did COc1ccc(-c2nc(-c3ccc(NC(=O)c4ccncc4)cc3)no2)cc1OC do in these assays?
KLF5 inh: 15.1; Mdm2-MdmX inh: 69.5*; 697 NFkB inh: -39.2; Gli-Sufu antag: 15.8; Jurkat NFkB inh: 41.5; aSyn UTR inh: -155.0; Mdm2 MdmX conf: 81.5*; Full FLuc ctr: 81.5*

How did Cc1ccc(CNC(=O)C2CCCN2C(=O)Nc2ccc(F)cc2)cc1 (stereo not given) do in these assays?
KLF5 inh: -34.8; Mdm2-MdmX inh: -3.5; 697 NFkB inh: 3.0; Gli-Sufu antag: 8.9; Jurkat NFkB inh: -9.5; aSyn UTR inh: -10.4

What do the screens show for `COc1ccc(CC(=O)Nc2ccc(-c3nc4cc(C)ccc4o3)c(O)c2)cc1OC`?
KLF5 inh: -4.0; Mdm2-MdmX inh: 92.1*; 697 NFkB inh: -6.3; Gli-Sufu antag: 1.3; Jurkat NFkB inh: -20.3; aSyn UTR inh: -56.1; Mdm2 MdmX conf: 47.0*; Full FLuc ctr: 115.1*

How did Oc1cccc(Nc2nc(N3CCOCC3)nc(N3CCOCC3)n2)c1 do in these assays?
KLF5 inh: -49.8; Mdm2-MdmX inh: 56.3*; 697 NFkB inh: 31.6; Gli-Sufu antag: 19.9; Jurkat NFkB inh: -11.5; aSyn UTR inh: 36.7; Mdm2 MdmX conf: 43.0*; Full FLuc ctr: 73.8*
